The values below come from PubChem BioAssay (NCI).

The assay can be described thus: NCI Yeast Anticancer Drug Screen. Data for the rad50EPP+ strain (AID 151).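 Also: 0% = growth of vehicle-treated control cultures.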 The conditions noted are these: S. cerevisiae rad50 mutant strain, active compounds read high. How it is done: Growth inhibition of yeast strains with defined genetic alterations is measured as a screen for potential anti-cancer activity. Selected strains with alterations in DNA damage repair or cell cycle control were exposed to compounds and growth inhibition was measured relative to vehicle treated controls. The strain used in this assay is rad50EPP+

Compounds without any hit were thinned out: in the full panel of roughly 79,000, 15% have a hit. Values without a mark were called inactive. Active and inactive are the calls of the source. Rule as the data show it: active = growth inhibition above about 70%; inactive = the rest.

For the molecule `O=C(O)CNC(=S)Nc1ccccc1`, the growth inhibition (at 1.2 µM) is -86%; the growth inhibition (at 3.7 µM) was -35%; the growth inhibition (at 11.0 µM) was -74%; the growth inhibition (at 33.0 µM) was -40%; the growth inhibition (at 100.0 µM) is 56%.
As to `CCOC(=O)C(Br)C(Br)c1ccccc1Cl` (stereo not given), the growth inhibition was 24% (at 1.2 µM); 62% (at 3.7 µM); 96% (active) (at 11.0 µM); 99% (active) (at 33.0 µM); 99% (active) (at 100.0 µM).
Take `O=C1CSC(c2cccc(Cl)c2)N1c1ccc(-c2ccc(-n3c(-c4ccccc4)nc4ccccc4c3=O)cc2)cc1` (stereo not given): the growth inhibition was -1% (at 1.2 µM); 4% (at 3.7 µM); 8% (at 11.0 µM); 9% (at 33.0 µM); -4% (at 100.0 µM).
Taken in the same sequence, the figures for `CC(=O)ON=C1C=CC(=C(C#N)c2ccc(Cl)cc2)C=C1` were 19%, 38%, 64%, 91% (active) and 96% (active).
The corresponding values for `CC1(C)CC(=O)C(/C=N/c2nc(-c3ccccc3)cs2)=C(O)C1` are -1%, 1%, 12%, 27% and 34%.
For `CCc1c(Cl)c(C)cc(O)c1Cl`, the growth inhibition (at 1.2 µM) was -27%; the growth inhibition (at 3.7 µM) is -13%; the growth inhibition (at 11.0 µM) is 8%; the growth inhibition (at 33.0 µM) was 42%; the growth inhibition (at 100.0 µM) is 89% (active).
Taken in the same sequence, the figures for `CC(C)OC(=O)Nc1ccc2nc(-c3cscn3)[nH]c2c1` were 9%, 16%, 23%, 31% and 44%.
Turning to `CCCCCCCCCCCCCCCCOP(=O)(O)OCC(N)C(=O)O` (stereo not given), the growth inhibition was -17% (at 1.2 µM); -4% (at 3.7 µM); 80% (active) (at 11.0 µM); 98% (active) (at 33.0 µM); 98% (active) (at 100.0 µM).
